Compounds without any hit were thinned out: in the full panel of roughly 79,000, 15% have a hit. A number with no mark means an inactive call. No stated cut-off is given here; in the data, active means growth inhibition above about 70%; inactive means the rest.
Assay: NCI Yeast Anticancer Drug Screen. Data for the mlh1 rad18 strain (AID 175)
Details: S. cerevisiae mlh1 rad18 strain growth inhibition; at 50.0 µM; active compounds read high
Procedure: Growth inhibition of yeast strains with defined genetic alterations is measured as a screen for potential anti-cancer activity. Selected strains with alterations in DNA damage repair or cell cycle control were exposed to compounds and growth inhibition was measured relative to vehicle treated controls. The strain used in this assay is mlh1 rad18
Compound O=C(Nc1cccc([N+](=O)[O-])c1)OCC#CCOC(=O)Nc1cccc([N+](=O)[O-])c1 has a growth inhibition of 16.1%.
For Cc1cc(Cl)nc(Nc2ccccc2)n1, the growth inhibition was 13.7%.
CCCOC(=O)C(O)c1ccc(C)cc1 (stereo not given) showed a growth inhibition of -14.7%.
With O=C(Cl)CCc1ccnc2ccccc12 the growth inhibition was 11.2%.
For CC(C)(C)OC(=O)CC1(O)CCCCC1, the growth inhibition was 8.05%.
Work on CNc1ccn(C2OC(CO)C(O)C2O)c(=O)n1 (stereo not given) yielded a growth inhibition of 8.25%.
CCCCCCCC(=O)CC(C)C gave a growth inhibition of 6.65%.
Work on CCCOC(=O)CC(=O)OCC yielded a growth inhibition of -17.4%.
Work on C(=N\NC1=NCCCCN1)/c1ccc2ccccc2c1 yielded a growth inhibition of 7.6%.
Work on Cc1ccc(Cl)cc1NC(=O)Oc1ccc(Cl)cc1C yielded a growth inhibition of 3.25%.
O=C(/C=C/c1ccc([N+](=O)[O-])cc1)NN=C(c1ccccc1)c1ccccc1 showed a growth inhibition of -0.15%.
CCN(CC)[Si](C)(C)C gave a growth inhibition of -24.4%.
Compound CCOC(=O)C1=C(C)NC(C)=C(C(=O)OCC)C1 has a growth inhibition of 13.5%.
Work on O=C([O-])c1ccc2c(c1)-c1nc-2nc2[n-]c(nc3nc(nc4[n-]c(n1)c1ccc(C(=O)[O-])cc41)-c1ccc(C(=O)[O-])cc1-3)c1ccc(C(=O)[O-])cc21.[Gd+3].[K+] yielded a growth inhibition of -12.1%.
In the case of CC(=O)OCC1OC(n2c(-c3ccc(Cl)cc3)cc(-c3ccccc3)c(C#N)c2=S)C(OC(C)=O)C(OC(C)=O)C1OC(C)=O (stereo not given), the growth inhibition was 14.2%.
In the case of C/C=C/C1OC(OC)(OC)C1(OC)OC (stereo not given), the growth inhibition was 11.6%.
Work on Cc1cc(Cl)c2c(c1)C(=O)C(C)C2.[Cu+2] (stereo not given) yielded a growth inhibition of -6.2%.
For C/C=C/C(=O)OC1CCCC1, the growth inhibition was 23.9%.
In the case of CSc1nc2c(nnn2C2OCC(O)C(O)C2O)c(=O)[nH]1 (stereo not given), the growth inhibition was 6.4%.
CCC(=O)Oc1cc(C(C)(C)C)c(OC(=O)CC)cc1C(C)(C)C gave a growth inhibition of 35.4%.
ClCC1CCN(Cc2ccccc2)CC1 gave a growth inhibition of 6.9%.
With CC1(C)C2CCC1(C)C(OC(=O)C1OC(O)C(O)C(O)C1O)C2 (stereo not given) the growth inhibition was 28.9%.
O=NN1C2CCCCC2C2CCCCC21 (stereo not given) showed a growth inhibition of 3.8%.
Compound N#Cc1c(N)nc(Nc2cccc3ccccc23)c(C#N)c1C#N has a growth inhibition of 36.8%.
With CCCOC(=O)c1c(Cl)c(Cl)c(Cl)c(Cl)c1C(=O)OCCC the growth inhibition was 8.3%.
CCCCN(CCCC)C(=O)/C=C\C(=O)O gave a growth inhibition of 4.9%.
Work on CCCCCC(=O)Oc1ccccc1OC yielded a growth inhibition of -7.9%.
With CCCCCCCCCCCCCCCCCCNC(=O)NCc1ccncc1 the growth inhibition was 9.3%.
CCc1ccc(OC(=O)CCl)cc1 gave a growth inhibition of -42.5%.
In the case of COC(=O)c1cc(C(=O)OC)c(C/C(=N/NC(N)=S)C(=O)Nc2ccc(Cl)c(Cl)c2)nc1C/C(=N/NC(N)=S)C(=O)Nc1ccc(Cl)c(Cl)c1, the growth inhibition was 44%.
Work on Nc1ncnc2c(C3OC(CO)C(O)C3O)nsc12 (stereo not given) yielded a growth inhibition of -38%.
CCCc1ccc(N)cc1 gave a growth inhibition of -15.7%.
For C[N+](C)(C)CCOC(=O)C(c1ccccc1)C1(O)CCCC1 (stereo not given), the growth inhibition was 22.3%.
For O=C1Nc2cccc3cc(NCC(O)CCl)cc1c23 (stereo not given), the growth inhibition was -23.9%.
Work on CCCCc1nc(C)oc1C(C)C yielded a growth inhibition of -8.2%.
Cc1cc(Cl)c2c(C)ccc(C)c2n1 gave a growth inhibition of 8.95%.
Compound COC(=O)C1CCC(=O)N1C(c1ccc(OC)cc1)c1ccc(OC)cc1 (stereo not given) has a growth inhibition of 6.7%.
Work on F[B-](F)(F)[NH2+]c1ccc(-c2ccc([NH2+][B-](F)(F)F)c(Cl)c2)cc1Cl yielded a growth inhibition of 10.7%.
Work on CC(=O)n1[nH]c(=O)n(-c2ccc(Cl)cc2)c1=O yielded a growth inhibition of -73%.
Compound CC(Cl)C(O)C#N (stereo not given) has a growth inhibition of -16.2%.
